The values that follow come from PubChem BioAssay (NCI).

This is part of a sample that, as a whole, favours compounds with a hit. Of some 83,000 tested, about 20% had one in any assay.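 The endpoint reported here, percent growth, reads 100 for growth as untreated, 0 for no net growth and -100 for all cells dead.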 Unmarked numbers belong to inactive results. Calls of active or inactive are those of the source. How the source made its calls: active means growth percent below 10; inactive means the rest.

What all share (assay): NCI-60 one-dose screen, 48 h (100 = growth as untreated, 0 = no growth, -100 = all killed)
Common to all, as to conditions: 10 µM unless noted

Experiment [1] has as its system NCI-H23 lung.
The subject of experiment [2] is NCI-H226 lung.
For experiment [3], the system named is NCI-H322M lung.
In experiment [4] the test system is HOP-62 NSCLC.
Experiment [5] relates to HOP-92 NSCLC.
Experiment [6] deals with NCI-H522 lung.
Experiment [7] deals with A549/ATCC NSCLC.
The subject of experiment [8] is 786-0 renal.
In experiment [9] the test system is COLO 205 colon.
In experiment [10] the test system is NCI-H460 lung.

Regarding `CCCCOC(=O)c1ccccc1O`, the growth in [1] was 108%; in [2], 105%; in experiment [3] it was 112%; in experiment [4], 110%; in [5], 111%; in experiment [6] it was 125%. The growth in experiment [7] is 113%; in experiment [8], 109%; in [9], 115%.

`CCNc1ccc2ccccc2c1N=Nc1ccc(N=Nc2ccccc2)cc1`: the growth in [1] is 99.4%; in experiment [2], 83.6%; in [3], 101%; in experiment [4] it was 102%; in [5], 98.1%; in experiment [6], 90.2%. For the same compound, the growth in experiment [7] is 102%; in experiment [8] it was 108%; in [9], 100%.

As for `O=[N+]([O-])c1c(O)c(CNCCCO)cc(CNCCCO)c1O`, the growth is 106% in [1]; 101% in [2]; 99.5% in experiment [3]; 106% in experiment [4]; 90.8% in experiment [5]; 121% in [6]. The figures for the growth in [7], in experiment [8] and in experiment [9] were 95.4%, 118% and 120%, respectively.

Consider `CC(=O)Nc1ccc(O)c(C)c1`, for which the growth in experiment [1] is 99.8%; in [2], 95%; in experiment [3], 100%; in experiment [4], 98%; in experiment [5], 100%; in [6] it was 93.5%. The growth in experiment [7] was 88.1%; in experiment [8], 105%; in [9], 109%.

For the compound `CC1(C)C2CCC1(C)C1(C2)OCCS1` (centres undefined), the growth in experiment [1] is 95.6%; in [2], 92.7%; in experiment [3], 99.6%; in experiment [4], 101%; in [5], 102%; in experiment [6] it was 102%. Further, the growth in experiment [7] is 99%; in experiment [8], 97.4%; in [9] it was 118%.

In the case of `COc1ccc(Br)c2c1C(=O)CC2`, the growth in experiment [1] was 109%; in [2], 100%; in experiment [3], 159%; in experiment [4] it was 116%; in [5], 94.5%; in [6], 43.1%. Besides, the growth in experiment [7] was 122%; in experiment [8], 113%; in [9], 114%.

For the compound `CCOC(=O)CNC`, the growth is 101% in [1]; 98.8% in [2]; 96.9% in experiment [3]; 106% in experiment [4]; 91.1% in [5]; 123% in experiment [6]. Also, the growth in experiment [7] is 87.8%; in [8], 101%; in experiment [9], 116%.

On to `CCN(C(=O)Nc1ccccc1Cl)c1ccccc1`, for which the growth in experiment [1] is 101%; in experiment [2], 107%; in experiment [4], 111%; in experiment [10], 108%; in experiment [5], 101%; in [6], 106%. Also, the growth in experiment [7] is 100%; in experiment [8] it was 112%.

As for `C=C(C)COc1ccc(C(C)(C)C)cc1`, the growth in experiment [1] was 108%; in [2], 95.8%; in experiment [3], 102%; in experiment [4], 91.2%; in [5] it was 99.3%; in experiment [6] it was 90.8%. Besides, the growth is 91.2% in [7], 101% in experiment [8] and 104% in [9].

Take `Nc1nc2nnc(-c3ccccc3)c(-c3ccccc3)n2n1`: the growth in experiment [1] is 97.2%; in [2] it was 88.3%; in experiment [3], 110%; in experiment [4], 16.7%; in experiment [5], 61.4%; in experiment [6] it was 109%. For the same compound, the growth is 101% in [7], 111% in [8] and 101% in experiment [9].

Take `CCOc1ccncc1[N+](=O)[O-]`: the growth in [1] is 106%; in experiment [2], 102%; in [3] it was 110%; in experiment [4] it was 99.1%; in experiment [5], 102%; in [6], 106%. Further, the growth in experiment [7] is 97.5%; in [8], 106%; in experiment [9], 110%.

On to `NNC(=O)CCCCl`, for which the growth was 97.7% in experiment [1]; 98.7% in experiment [2]; 107% in experiment [3]; 107% in experiment [4]; 137% in experiment [5]; 104% in [6]. In addition, the values for the growth in [7], in experiment [8] and in experiment [9] were 100%, 108% and 118%, respectively.

With `COc1cc(C(=O)O)c(O)c(C(C)(C)C)c1`, the growth was 102% in experiment [1]; 102% in [2]; 107% in experiment [3]; 104% in [4]; 88.2% in [5]; 106% in experiment [6]. Also, the growth was 102% in [7], 101% in experiment [8] and 107% in experiment [9].

On to `CCNCC(C)(C)O`, for which the growth is 99.1% in experiment [1]; 105% in [2]; 98% in [3]; 100% in experiment [4]; 84.4% in experiment [5]; 109% in [6]. Moreover, the growth is 96.1% in experiment [7], 103% in [8] and 113% in experiment [9].

For the compound `Clc1ccc(-c2noc(/C=C\c3ccccc3)n2)cc1`, the growth in [1] was 101%; in experiment [2], 93.1%; in experiment [3], 87.1%; in experiment [4], 106%; in experiment [5], 99.3%; in experiment [6], 87%. The growth in experiment [7] was 87.9%; in [8], 99.4%; in [9], 105%.

Turning to `c1ccc(-c2ccc3ccccc3c2)cc1`, the growth is 100% in [1]; 80.4% in experiment [2]; 85% in [3]; 85.3% in experiment [4]; 77% in experiment [5]; 57.1% in [6]. The growth in experiment [7] is 84.2%; in experiment [8] it was 112%; in [9], 96.3%.

Regarding `C#CCSc1nnnn1-c1ccccc1`, the growth in experiment [1] was 97.9%; in experiment [2] it was 82.5%; in [3], 98%; in [4], 105%; in experiment [5] it was 50.5%; in experiment [6], 92.9%. Moreover, the growth in experiment [7] was 64%; in experiment [8] it was 92%; in experiment [9], 113%.

Consider `NC(=S)N/N=C/c1ccc(Cl)cc1`, for which the growth in [1] was 98.1%; in experiment [2] it was 97.5%; in [3] it was 104%; in experiment [4], 113%; in experiment [5], 91%; in [6], 87.8%. The results for the growth in [7], in [8] and in experiment [9] were 106%, 104% and 131%, respectively.

Take `O=[N+]([O-])c1ccc2[nH]c(=S)n(/C=C(/c3ccc(Cl)cc3Cl)S(=O)(=O)Cc3ccc(Cl)cc3Cl)c2c1`: the growth in experiment [1] was 96.2%; in experiment [2] it was 106%; in experiment [3], 100%; in experiment [4] it was 90.3%; in experiment [5], 112%; in [6], 88.6%. Also, the growth in experiment [7] was 83.3%; in experiment [8], 94.6%; in experiment [9], 99%.

As for `COc1cc2c(c(OC)c1OC)-c1ccc(SC)c(=O)cc1[C@@H](NC1OC(CO)C(O)C(O)C1O)CC2` (some centres undefined), the growth in experiment [1] was 29.9%; in experiment [2] it was 43.4%; in experiment [3] it was 33%; in experiment [4], 25.9%; in experiment [5], 77.9%; in [6], -16.8% (active). The growth in [7] is 10.4%; in experiment [8], 19.8%; in [9], -61.5% (active).
